According to PMC9911399, “Two distinct binding modes provide the RNA-binding protein RbFox with extraordinary sequence specificity”:
Where a chain is given by its changes, count along the chain named. Whole data set: some 16,000 sequences, median “ka relative to ugcaugu” near 0.0091, cut for the highest 2% near 0.032. Shown is part of a subset that was picked to be rich in the highest values.

T1: RBFOX1 RRM (Homo sapiens, UniProt Q9NWB1 109-208)
T1 sequence: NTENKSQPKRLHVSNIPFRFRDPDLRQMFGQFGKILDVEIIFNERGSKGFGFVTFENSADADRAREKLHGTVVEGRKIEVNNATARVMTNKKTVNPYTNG

B1: GUGCGUA (DNA:RNA)
RNA: GGGAGACCGGAAUUCAGAUUGUCCGUGCGUAUUAAAUCCCGUCGUAGCCACCA
DNA 1: CAATCTGAATTCCGGTCTCCC
DNA 2: TGGTGGCTACGACGGGATT
B2: CGUGGAA (DNA:RNA)
RNA: B1 RNA with G25C, U26G, G27U, C28G, U30A
DNA 1: CAATCTGAATTCCGGTCTCCC
DNA 2: TGGTGGCTACGACGGGATT
B3: CCCGACG (DNA:RNA)
RNA: GGGAGACCGGAAUUCAGAUUGUCCCCCGACGUUAAAUCCCGUCGUAGCCACCA
DNA 1: CAATCTGAATTCCGGTCTCCC
DNA 2: TGGTGGCTACGACGGGATT
B4: CGAGUCG (DNA:RNA)
RNA: B3 RNA with C26G, C27A, A29U
DNA 1: CAATCTGAATTCCGGTCTCCC
DNA 2: TGGTGGCTACGACGGGATT
B5: UCGCCGA (DNA:RNA)
RNA: B1 RNA with G25U, U26C, G29C, U30G
DNA 1: CAATCTGAATTCCGGTCTCCC
DNA 2: TGGTGGCTACGACGGGATT
B6: AAGUACG (DNA:RNA)
RNA: B3 RNA with C25A, C26A, C27G, G28U
DNA 1: CAATCTGAATTCCGGTCTCCC
DNA 2: TGGTGGCTACGACGGGATT
B7: GGGCAUG (DNA:RNA)
RNA: B1 RNA with U26G, G29A, A31G
DNA 1: CAATCTGAATTCCGGTCTCCC
DNA 2: TGGTGGCTACGACGGGATT
B8: CGGGCAU (DNA:RNA)
RNA: B3 RNA with C26G, C27G, A29C, C30A, G31U
DNA 1: CAATCTGAATTCCGGTCTCCC
DNA 2: TGGTGGCTACGACGGGATT
B9: GGGCAUC (DNA:RNA)
RNA: B1 RNA with U26G, G29A, A31C
DNA 1: CAATCTGAATTCCGGTCTCCC
DNA 2: TGGTGGCTACGACGGGATT
B10: GGGCAUU (DNA:RNA)
RNA: B1 RNA with U26G, G29A, A31U
DNA 1: CAATCTGAATTCCGGTCTCCC
DNA 2: TGGTGGCTACGACGGGATT
B11: GGGCAUA (DNA:RNA)
RNA: B1 RNA with U26G, G29A
DNA 1: CAATCTGAATTCCGGTCTCCC
DNA 2: TGGTGGCTACGACGGGATT
B12: GGGGCAU (DNA:RNA)
RNA: B1 RNA with U26G, C28G, G29C, U30A, A31U
DNA 1: CAATCTGAATTCCGGTCTCCC
DNA 2: TGGTGGCTACGACGGGATT
B13: CGCCCAU (DNA:RNA)
RNA: B3 RNA with C26G, G28C, A29C, C30A, G31U
DNA 1: CAATCTGAATTCCGGTCTCCC
DNA 2: TGGTGGCTACGACGGGATT
B14: AGCCGAC (DNA:RNA)
RNA: B1 RNA with G25A, U26G, G27C, U30A, A31C
DNA 1: CAATCTGAATTCCGGTCTCCC
DNA 2: TGGTGGCTACGACGGGATT
B15: UCGCCUU (DNA:RNA)
RNA: B1 RNA with G25U, U26C, G29C, A31U
DNA 1: CAATCTGAATTCCGGTCTCCC
DNA 2: TGGTGGCTACGACGGGATT
B16: GGGAAGA (DNA:RNA)
RNA: B1 RNA with U26G, C28A, G29A, U30G
DNA 1: CAATCTGAATTCCGGTCTCCC
DNA 2: TGGTGGCTACGACGGGATT
B17: GUCAGAA (DNA:RNA)
RNA: B1 RNA with G27C, C28A, U30A
DNA 1: CAATCTGAATTCCGGTCTCCC
DNA 2: TGGTGGCTACGACGGGATT
B18: CGGAAGA (DNA:RNA)
RNA: B3 RNA with C26G, C27G, G28A, C30G, G31A
DNA 1: CAATCTGAATTCCGGTCTCCC
DNA 2: TGGTGGCTACGACGGGATT
B19: GGAAGAA (DNA:RNA)
RNA: B1 RNA with U26G, G27A, C28A, U30A
DNA 1: CAATCTGAATTCCGGTCTCCC
DNA 2: TGGTGGCTACGACGGGATT
B20: GGAGAAA (DNA:RNA)
RNA: B3 RNA with C25G, C26G, C27A, C30A, G31A
DNA 1: CAATCTGAATTCCGGTCTCCC
DNA 2: TGGTGGCTACGACGGGATT
B21: GGGAGAA (DNA:RNA)
RNA: B1 RNA with U26G, C28A, U30A
DNA 1: CAATCTGAATTCCGGTCTCCC
DNA 2: TGGTGGCTACGACGGGATT
B22: ACUGGCG (DNA:RNA)
RNA: B3 RNA with C25A, C27U, A29G
DNA 1: CAATCTGAATTCCGGTCTCCC
DNA 2: TGGTGGCTACGACGGGATT
B23: CAGGCCG (DNA:RNA)
RNA: B3 RNA with C26A, C27G, A29C
DNA 1: CAATCTGAATTCCGGTCTCCC
DNA 2: TGGTGGCTACGACGGGATT
B24: GCUCGUC (DNA:RNA)
RNA: B1 RNA with U26C, G27U, A31C
DNA 1: CAATCTGAATTCCGGTCTCCC
DNA 2: TGGTGGCTACGACGGGATT
B25: CGUUGAG (DNA:RNA)
RNA: B3 RNA with C26G, C27U, G28U, A29G, C30A
DNA 1: CAATCTGAATTCCGGTCTCCC
DNA 2: TGGTGGCTACGACGGGATT
B26: GCUUGUC (DNA:RNA)
RNA: B1 RNA with U26C, G27U, C28U, A31C
DNA 1: CAATCTGAATTCCGGTCTCCC
DNA 2: TGGTGGCTACGACGGGATT
B27: GCUUGAG (DNA:RNA)
RNA: B3 RNA with C25G, C27U, G28U, A29G, C30A
DNA 1: CAATCTGAATTCCGGTCTCCC
DNA 2: TGGTGGCTACGACGGGATT
B28: GCGCUGG (DNA:RNA)
RNA: B1 RNA with U26C, G29U, U30G, A31G
DNA 1: CAATCTGAATTCCGGTCTCCC
DNA 2: TGGTGGCTACGACGGGATT
B29: GCUUGAA (DNA:RNA)
RNA: B1 RNA with U26C, G27U, C28U, U30A
DNA 1: CAATCTGAATTCCGGTCTCCC
DNA 2: TGGTGGCTACGACGGGATT
B30: GCUGGUC (DNA:RNA)
RNA: B1 RNA with U26C, G27U, C28G, A31C
DNA 1: CAATCTGAATTCCGGTCTCCC
DNA 2: TGGTGGCTACGACGGGATT
B31: CGCGCGC (DNA:RNA)
RNA: B3 RNA with C26G, A29C, C30G, G31C
DNA 1: CAATCTGAATTCCGGTCTCCC
DNA 2: TGGTGGCTACGACGGGATT
B32: CCGCUGG (DNA:RNA)
RNA: B3 RNA with C27G, G28C, A29U, C30G
DNA 1: CAATCTGAATTCCGGTCTCCC
DNA 2: TGGTGGCTACGACGGGATT
B33: GCCGCGC (DNA:RNA)
RNA: B3 RNA with C25G, A29C, C30G, G31C
DNA 1: CAATCTGAATTCCGGTCTCCC
DNA 2: TGGTGGCTACGACGGGATT
B34: GCGCUUG (DNA:RNA)
RNA: B1 RNA with U26C, G29U, A31G
DNA 1: CAATCTGAATTCCGGTCTCCC
DNA 2: TGGTGGCTACGACGGGATT
B35: GCUCUUG (DNA:RNA)
RNA: B1 RNA with U26C, G27U, G29U, A31G
DNA 1: CAATCTGAATTCCGGTCTCCC
DNA 2: TGGTGGCTACGACGGGATT

What follows are binders tested against T1, RBFOX1 RRM (assay: EMSA; HiTS-Eq, 1 nM pool, 10 min; buffer printed only for the single-RNA assays: 10 mM Tris pH 7.5, 150 mM NaCl, 3.4 mM EDTA, 0.001% NP-40, 30 C). Conditions: tags: His6 N-terminal (pET28a); label: 5' 32P.
Method in brief: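 Relative association constants, normalised to the cognate motif, were derived by comparing read counts of each RNA species with those of the control reaction. The RNA sequenced was the free fraction, separated by 8% native PAGE after a 10 min equilibration in 50 µL of 1 nM 5′-radiolabelled RNA (7 randomized nucleotides) with increasing concentrations of purified wild-type or mutant RbFox RRM.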
For B1, the binding signal was 0.0121 KA relative to UGCAUGU.
B2 was tested, and the binding signal was 0.0142 KA relative to UGCAUGU.
In the case of B3, the binding signal is reported as 0.0192 KA relative to UGCAUGU.
With B4 the binding signal was 0.0112 KA relative to UGCAUGU.
In the case of B5, the binding signal is reported as 0.0122 KA relative to UGCAUGU.
For B6, the binding signal was 0.0114 KA relative to UGCAUGU.
In the case of B7, the binding signal is reported as 0.519 KA relative to UGCAUGU.
With B8 the binding signal was 0.0317 KA relative to UGCAUGU.
In the case of B9, the binding signal is reported as 0.0179 KA relative to UGCAUGU.
In the case of B10, the binding signal is reported as 0.0157 KA relative to UGCAUGU.
B11 was tested, and the binding signal was 0.0114 KA relative to UGCAUGU.
In the case of B12, the binding signal is reported as 0.0283 KA relative to UGCAUGU.
In the case of B13, the binding signal is reported as 0.00281 KA relative to UGCAUGU.
In the case of B14, the binding signal is reported as 0.00754 KA relative to UGCAUGU.
In the case of B15, the binding signal is reported as 0.0126 KA relative to UGCAUGU.
B16 was tested, and the binding signal was 0.0349 KA relative to UGCAUGU.
In the case of B17, the binding signal is reported as 0.0136 KA relative to UGCAUGU.
For B18, the binding signal was 0.0191 KA relative to UGCAUGU.
B19 was tested, and the binding signal was 0.0149 KA relative to UGCAUGU.
B20 was tested, and the binding signal was 0.0138 KA relative to UGCAUGU.
For B21, the binding signal was 0.0327 KA relative to UGCAUGU.
With B22 the binding signal was 0.0166 KA relative to UGCAUGU.
With B23 the binding signal was 0.00997 KA relative to UGCAUGU.
For B24, the binding signal was 0.0303 KA relative to UGCAUGU.
B25 was tested, and the binding signal was 0.0235 KA relative to UGCAUGU.
In the case of B26, the binding signal is reported as 0.0386 KA relative to UGCAUGU.
B27 was tested, and the binding signal was 0.0353 KA relative to UGCAUGU.
With B28 the binding signal was 0.0322 KA relative to UGCAUGU.
In the case of B29, the binding signal is reported as 0.0288 KA relative to UGCAUGU.
For B30, the binding signal was 0.0255 KA relative to UGCAUGU.
For B31, the binding signal was 0.0126 KA relative to UGCAUGU.
In the case of B32, the binding signal is reported as 0.0189 KA relative to UGCAUGU.
For B33, the binding signal was 0.0197 KA relative to UGCAUGU.
In the case of B34, the binding signal is reported as 0.0323 KA relative to UGCAUGU.
In the case of B35, the binding signal is reported as 0.014 KA relative to UGCAUGU.
